Source: PubChem BioAssay AID784 (The Scripps Research Institute Molecular Screening Center, 2007)
About 130 (0.43%) of roughly 30,000 compounds were called active. Rule as the data show it: active = activation above about 65%; inactive = the rest. What follows is part of a selection rich in actives, with near analogues and random picks from the rest.

Each molecule was assayed against Lysosomal acid glucosylceramidase (Homo sapiens) (UniProt P04062) (assay: raising glucocerebrosidase activity, Gaucher cells – primary screen (AID 784;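 also: 0% = vehicle wells and 100% = positive control wells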)). Settings: L444P Gaucher fibroblasts, 4-MU-glucoside fluorescence, 3 days; at 10 µM; hits give high values.
Lysosomal acid glucosylceramidase (Homo sapiens), sequence (P04062 whole entry L483P): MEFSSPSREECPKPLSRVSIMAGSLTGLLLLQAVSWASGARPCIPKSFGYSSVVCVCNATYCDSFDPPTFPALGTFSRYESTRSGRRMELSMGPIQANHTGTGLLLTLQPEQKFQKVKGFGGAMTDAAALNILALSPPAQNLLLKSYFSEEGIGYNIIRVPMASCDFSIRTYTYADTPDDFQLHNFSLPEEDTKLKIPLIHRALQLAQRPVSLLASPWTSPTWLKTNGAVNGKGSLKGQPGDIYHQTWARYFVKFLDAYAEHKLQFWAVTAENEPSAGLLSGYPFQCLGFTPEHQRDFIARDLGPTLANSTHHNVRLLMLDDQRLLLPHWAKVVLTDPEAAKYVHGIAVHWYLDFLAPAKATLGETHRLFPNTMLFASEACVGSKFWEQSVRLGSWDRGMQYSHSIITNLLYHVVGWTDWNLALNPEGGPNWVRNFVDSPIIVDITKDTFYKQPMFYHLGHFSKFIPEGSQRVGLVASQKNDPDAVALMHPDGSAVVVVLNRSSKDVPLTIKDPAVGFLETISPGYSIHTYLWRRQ
For `CCCn1c(SCC(=O)N2CCc3ccccc32)nnc1-c1ccncc1`, the activation was -11% (inactive). For `Cc1ccc(OCCCC(=O)N2CCOCC2)c(C)c1`, the activation was 9.81% (inactive). In the case of `O=C(NCc1cccnc1)c1cn(-c2ccccc2)nc1-c1cccs1`, the activation was -15.4% (inactive). In the case of `Cc1cc(N2CCN(Cc3ccc4c(c3)OCO4)CC2)n2ncnc2n1`, the activation was 4.34% (inactive). For `CCOC(=O)C(CCOc1cccc(CC)c1)C(=O)OCC`, the activation was -0.5% (inactive). For `CCOC(=O)c1cc(-c2nnc(-c3cc(OC)c(OC)c(OC)c3)o2)c(C)nc1C`, the activation was -21.7% (inactive). In the case of `CCCCNC(=O)CSc1nnc(-c2ccco2)n1C`, the activation was -32.4% (inactive). In the case of `O=C(O)Cc1ccc(NC(=O)c2cccs2)cc1`, the activation was -9.31% (inactive). With `C=CCn1cnc2scc(-c3ccccc3)c2c1=O` the activation was -7.71% (inactive). `CCN1C(=O)C(C(=O)NC(C)c2ccccc2)C2CC1(C)Oc1ccccc12` (stereo unspecified) was tested, and the activation was -6.62% (inactive). For `Cc1ccc(-c2nc(COC(=O)c3c(C)noc3C)cs2)cc1`, the activation was 4.07% (inactive). With `COc1cccc(N(CC(=O)Nc2cccc(N(C)S(C)(=O)=O)c2)S(C)(=O)=O)c1` the activation was -7.1% (inactive). For `COc1cc(NS(=O)(=O)c2ccccc2)ccc1-n1nc(C)cc1C`, the activation was 4.78% (inactive). With `COc1ccc(NC(=O)c2c(C)oc3c2CCCC3)cc1` the activation was 9.49% (inactive). `O=C(CN1CCN(c2nc(-c3ccccc3)cs2)CC1)NCc1ccc2c(c1)OCO2` was tested, and the activation was -22.9% (inactive). For `COc1cccc(N(CC(=O)Nc2cccc(F)c2)S(C)(=O)=O)c1`, the activation was 4.09% (inactive). `CCOC(=O)c1c(NC(=O)CCC(=O)NCc2ccco2)sc2c1CCCC2` was tested, and the activation was -3.62% (inactive). In the case of `O=C(COc1ccccc1)N1CCc2ccccc2C1`, the activation was -2.86% (inactive). For `CCn1nnc(NC(=O)c2c(OC)cccc2OC)n1`, the activation was 4.73% (inactive). In the case of `CCOC(=O)C1(c2ccccc2)NC(c2ccc(N(C)C)cc2)C2C(=O)N(C)C(=O)C21` (stereo unspecified), the activation was -22.4% (inactive). `CC1(C)SC2c3ccccc3C(=O)N2[C@@H]1C(=O)NCc1ccco1` (stereo partly specified) was tested, and the activation was -2.64% (inactive). `CCOc1ncccc1C(=O)OCc1cn2cc(Cl)ccc2n1` was tested, and the activation was 2.09% (inactive). For `CCN(CC(=O)NC(C)C)C(=O)CCNC(=O)c1ccc(Cl)cc1`, the activation was 21% (inactive). With `CCn1c(COc2cccc(OC)c2)nnc1SCC(=O)N1CCOCC1` the activation was 2.04% (inactive). For `C=CCn1c(N)c(C(=O)OCC(C)C)c2nc3ccccc3nc21`, the activation was -9.15% (inactive). With `COc1c(C)cccc1C(=O)Nc1cc(Cl)ccc1N1CCOCC1` the activation was -42.8% (inactive). In the case of `Cc1cccc(NC(=O)COc2ccc(Br)cc2C)n1`, the activation was 7.05% (inactive). In the case of `CN1CCC2(CC1)NC(=O)NC2=O`, the activation was -11.5% (inactive). For `CC1Cc2ccccc2N1C(=O)Cn1cnc2ccccc2c1=O` (stereo unspecified), the activation was -14.5% (inactive). With `Cc1ccsc1CNn1cnnc1SCc1ccccc1F` the activation was -2.23% (inactive). In the case of `Cc1ccc(C(=O)NC2CC(C)(C)NC(C)(C)C2)c(C)c1`, the activation was -52.5% (inactive). In the case of `COC(=O)CCSc1nccn1Cc1ccccc1`, the activation was -3.3% (inactive). With `CC(Cc1cccs1)NC(=O)NC1CCCCC1` (stereo unspecified) the activation was -0.56% (inactive). `CC1(c2ccccc2Cl)NC(=O)N(CC(=O)NC(=O)NCc2ccco2)C1=O` (stereo unspecified) was tested, and the activation was -9.6% (inactive). For `CCn1c(SCC(=O)NCC2CCCO2)nc2cc(S(=O)(=O)N3CCCCC3)ccc21` (stereo unspecified), the activation was -14.9% (inactive). With `COC(=O)[C@@H](NC(=O)NCc1cccc(OC)c1)C(C)C` the activation was -5.38% (inactive). In the case of `CC(C)C(C(=O)NC1CCCCC1)N(CC1CCCO1)C(=O)CNS(=O)(=O)c1ccc(F)cc1` (stereo unspecified), the activation was -1.42% (inactive). In the case of `COC(=O)c1cn(-c2ccccc2)nc1-c1cccnc1`, the activation was 64.9% (inactive). With `CCc1c(C)nc(N)n2c(SCC(=O)N3CCN(c4ccccc4)CC3)nnc12` the activation was -9.46% (inactive). For `O=[n+]1c2c(n([O-])c3cc(Br)ccc31)CCC2`, the activation was 30.8% (inactive). For `Cc1ccc(S(=O)(=O)N2CCN(C(=O)CCC(=O)NC3CCCc4ccccc43)CC2)cc1` (stereo unspecified), the activation was -7.53% (inactive). For `O=C(Nc1ccc2c(c1)OCCO2)C1CCCN(c2ncccn2)C1` (stereo unspecified), the activation was -35.2% (inactive). With `O=P(O)(CP(=O)(c1ccccc1)c1ccccc1)c1ccccc1` the activation was -3.68% (inactive). `COc1ccc(CCNC(=O)c2ccco2)cc1` was tested, and the activation was -11.6% (inactive). In the case of `O=C(O)c1ccc(NS(=O)(=O)c2cccc3nsnc23)cc1`, the activation was 1.35% (inactive). For `CCOC(=O)c1sc(/N=C/Nc2nc(C)c(C(=O)OCC)s2)nc1C`, the activation was -5.05% (inactive). In the case of `CN(C(=O)c1ccno1)c1nnc(-c2cccnc2)s1`, the activation was -12.7% (inactive). `O=C(NC1CCN(Cc2ccccc2)CC1)c1ccccc1F` was tested, and the activation was -0.98% (inactive). `COc1ccccc1C(=O)Oc1ccc(N2C(=O)CCC2=O)cc1` was tested, and the activation was 4.62% (inactive). `CCOc1cc(CO)ccc1OCC(=O)N1CCCCC1` was tested, and the activation was 38.3% (inactive). With `O=C(Nc1ccccc1)c1cccnc1Nc1ccccc1` the activation was -10.1% (inactive). `C=CCn1c(SCc2cc(C(=O)OC)c(C)o2)nnc1-c1ccncc1` was tested, and the activation was 31.7% (inactive). For `COCCn1nnnc1CN1CCC(NC(=O)Nc2cccc(OC)c2)CC1`, the activation was 2.44% (inactive). With `CCc1nc(N2CCN(c3nc(C)cc(C)n3)CC2)c2oc3ccccc3c2n1` the activation was -1.58% (inactive). For `C=C(C)c1cccc(C(C)(C)NC(=O)N2CCN(c3ncccn3)CC2)c1`, the activation was 0.53% (inactive). `CC(C)(C)c1nc(NCC2CCCO2)c2nnn(Cc3ccccc3)c2n1` (stereo unspecified) was tested, and the activation was -23.9% (inactive). `COc1ccccc1N1CC(O)=C(c2nc3ccccc3s2)C1=N` was tested, and the activation was 8.76% (inactive). For `COc1ccccc1OCCC(=O)OCC(=O)NC(=O)NC(C)(C)C`, the activation was 4.86% (inactive). In the case of `CCS(=O)(=O)N1CCN(C(=O)c2cccs2)CC1`, the activation was -24.4% (inactive). With `CC1CC(c2ccccc2)n2nc(NC(=O)c3cccs3)nc2N1` (stereo unspecified) the activation was -23.6% (inactive). With `COc1ccccc1N1CCN(C(=O)CSc2nnc(-c3ccoc3C)o2)CC1` the activation was 7.59% (inactive). In the case of `COc1ccccc1Nc1ncnc2c1oc1ccccc12`, the activation was -53.1% (inactive). `CC(=O)Nc1cccc(NC(=O)c2c(-c3ccccc3)noc2C)c1` was tested, and the activation was -9.69% (inactive). With `CCN(CC)S(=O)(=O)c1cccc(C(=O)Nc2ccccc2)c1` the activation was -3.99% (inactive). For `O=C(c1c(Cl)nc2sccn12)N1CCCc2ccccc21`, the activation was -24.6% (inactive). With `Cn1c(SCC(=O)c2cccs2)nnc1-c1ccco1` the activation was -23% (inactive). For `Cc1cc(C)c2nc(N3CCCC3)c(C#N)cc2c1`, the activation was 18.1% (inactive). `CCC(c1nnnn1Cc1ccccc1)N(Cc1cc2cc(OC)ccc2[nH]c1=O)CC1CCCO1` (stereo unspecified) was tested, and the activation was -25.6% (inactive). `Cc1ccccc1NC(=O)c1cc(S(=O)(=O)N2CCOCC2)cs1` was tested, and the activation was -11.8% (inactive). `CCOC(=O)CC1C(=O)NCCN1C(=O)COc1ccc(Br)cc1C` (stereo unspecified) was tested, and the activation was -21.1% (inactive). For `CC(=NCc1ccco1)C1=C(O)c2ccccc2C1=O`, the activation was -41.5% (inactive). With `COc1ccc(Br)cc1S(=O)(=O)N1CCN=C1C` the activation was -8.13% (inactive). With `CC1=CC(C)(C)N(C(=O)CSc2nccn2C)c2cc(C)ccc21` the activation was -9.35% (inactive). `CCN(C(=O)CSc1ncn[nH]1)c1cccc2ccccc12` was tested, and the activation was 4.77% (inactive). For `CCOC(=O)c1c(C)[nH]c(C(=O)COc2ccc3c(c2)OCO3)c1C`, the activation was 6.28% (inactive). For `CCc1c(C)nc2ncnn2c1N1CCC(C(=O)NCc2ccc3c(c2)OCO3)CC1`, the activation was 9.86% (inactive). `COc1ccc2nc(N3CCCC(O)C3)c(C#N)cc2c1` (stereo unspecified) was tested, and the activation was -3.51% (inactive). For `C=CCn1c(N)c(S(=O)(=O)c2cccs2)c2nc3ccccc3nc21`, the activation was -13.8% (inactive). In the case of `COCCCNC(=O)c1c(F)c(F)c(F)c(F)c1F`, the activation was -31.9% (inactive). `COc1ccc(S(=O)(=O)N(CCCN2CCCC2=O)Cc2cc3c(C)ccc(C)c3[nH]c2=O)cc1` was tested, and the activation was -24.5% (inactive). `CCn1cc(C(=O)NCc2ccc(OC)cc2OC)c(=O)c2ccc(C)nc21` was tested, and the activation was -10.1% (inactive). `O=C(Cn1nnc(-c2ccccc2)n1)NCc1ccccc1` was tested, and the activation was -40% (inactive). For `O=C(Cn1cc(C(=O)c2cccs2)c2ccccc21)NCc1cccs1`, the activation was 5.52% (inactive). For `O=C(OCc1nnc(-c2ccccc2)o1)c1ccc2c(c1)C(=O)N(CCc1ccccc1)C2=O`, the activation was -2.93% (inactive). In the case of `O=C(Nc1ccc(S(=O)(=O)N2CCCC2)cc1Cl)C1=COCCO1`, the activation was 22.5% (inactive). `c1ccc(-c2nnc(SCc3nc4ccccc4[nH]3)o2)cc1` was tested, and the activation was -6.36% (inactive). For `Cc1c(C(=O)OCc2cc(=O)n3cc(Br)ccc3n2)oc2ccccc12`, the activation was 23% (inactive). For `Cc1ccsc1C(=O)OCC(=O)c1cc2ccccc2o1`, the activation was 6.97% (inactive). `COC(=O)C(CC(=O)Nc1cc(C)ccc1C)Nc1ccccc1OC` (stereo unspecified) was tested, and the activation was 3.63% (inactive). `CCOC(=O)c1cc2c(n(-c3ccc(C)cc3)c1=O)CCCC2=O` was tested, and the activation was -11% (inactive). For `CCCCSc1nnc(-c2ccc(C)cc2)o1`, the activation was 65.5% (active). `O=C(NCc1ccccn1)c1cc2ccccc2oc1=O` was tested, and the activation was -7.53% (inactive). In the case of `CCn1c(COc2ccc(OC)cc2)nnc1SCC(=O)Nc1cc(OC)ccc1OC`, the activation was -5.85% (inactive). With `CC12C(=O)N(n3cnnc3)C(=O)C1C1C=CC2C1` (stereo unspecified) the activation was -8.37% (inactive). In the case of `Cn1c(=O)[nH]c(=O)c2c1nc(N1CCCCCC1)n2CC(=O)c1ccccc1`, the activation was -1.4% (inactive). `Cc1nc(SC(C)C)[nH]c(=O)c1Cc1ccccc1` was tested, and the activation was 1.07% (inactive). In the case of `Cc1nc2nc3c(cn2n1)C(=O)CC(c1ccccc1)C3` (stereo unspecified), the activation was -10.1% (inactive). In the case of `COC(=O)c1sc(NC(=O)c2csc3c2CCCC3)nc1C`, the activation was 67.1% (active). In the case of `CC(C)C[C@H](NC(=O)NCCc1ccc(Cl)cc1)C(=O)O`, the activation was -14.7% (inactive). In the case of `O=C(Nc1ccc2c(c1)nc1n2CCCCC1)c1cc(S(=O)(=O)N2CCOCC2)ccc1Cl`, the activation was -3.59% (inactive). `CCCc1nc(SCC(=O)Nc2ccccc2OC)c2c(=O)n(C)c(=O)n(C)c2n1` was tested, and the activation was -10.4% (inactive). With `Fc1ccccc1CCNc1nnnn1-c1ccccc1` the activation was -5.46% (inactive). For `CCn1c2c(c3ccc(OC)cc31)CCCC2=O`, the activation was -2.82% (inactive). With `CC(=O)c1cnc(Nc2nc(C)c3cc(C)ccc3n2)nc1C` the activation was 13.5% (inactive). For `Cc1c(C)c2cc3c4c(oc3c(C)c2oc1=O)CCCC4`, the activation was 102% (active). For `Cc1nnc(NC2=NCCCCC2)o1`, the activation was 8.3% (inactive).
